Test results as given in the supplement of paper PMC10849652.
Of roughly 7,900 targets only a part is listed; those with a hit were picked by preference. About 0.6% of all pairs of compound and target were hits. A number with no mark means an inactive call.

Assays:
Assay in all cases: log2 fold change, soluble protein after heating vs DMSO (PISA); higher = thermal stabilisation; K562 cells, 10 uM, 30 min; active = over 0.2 and 3.5 SD of the protein, either way, in both replicates (recomputed)
[1] = compound: COC1=CC=C(C=C1)CN2C=CC3=C2C=C(C=C3)C(=O)NO
In short: (§1)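 K562 cells at 2×10^6 cells/mL were exposed to 10 μM compound for 30 min, then aliquots were heated for 3 min across 48°C-58°C, pooled, and extracted in PBS containing 0.5% NP-40 at 4°C. The supernatant after 21,000xg for 90 min was taken as soluble protein and measured by TMTpro 16plex LC-MS/MS with channel sums equalised. Thermal stability is reported relative to control samples, with values from duplicates. Fold changes are given on a log2 scale.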

filanesib = compound: CON(C)C(=O)N1N=C(c2cc(F)ccc2F)S[C@@]1(CCCN)c1ccccc1 [filanesib]
In short: as §1

zotarolimus = compound: CO[C@H]1C[C@@H]2CC[C@@H](C)[C@@](O)(O2)C(=O)C(=O)N2CCCC[C@H]2C(=O)O[C@H]([C@H](C)C[C@@H]2CC[C@H](n3cnnn3)[C@H](OC)C2)CC(=O)[C@H](C)/C=C(\C)[C@@H](O)[C@@H](OC)C(=O)[C@H](C)C[C@H](C)/C=C/C=C/C=C/1C [zotarolimus]
In short: as §1

idasanutlin = compound: COc1cc(C(=O)O)ccc1NC(=O)[C@@H]1N[C@@H](CC(C)(C)C)[C@](C#N)(c2ccc(Cl)cc2F)[C@H]1c1cccc(Cl)c1F [idasanutlin]
In short: as §1

alisertib = compound: COc1cc(Nc2ncc3c(n2)-c2ccc(Cl)cc2C(c2c(F)cccc2OC)=NC3)ccc1C(=O)O [alisertib]
In short: as §1

[2] = compound: COc1cc2nc(-c3cc(F)ccc3O)nc(N[C@@H]3CNC[C@H]3C(C)(C)O)c2cc1OC
In short: as §1

gefitinib = compound: COc1cc2ncnc(Nc3ccc(F)c(Cl)c3)c2cc1OCCCN1CCOCC1 [gefitinib]
In short: as §1

[3] = compound: COc1cccc2cc(-c3nc([C@H]4CC[C@H](C(=O)O)CC4)n4ncnc(N)c34)[nH]c12
In short: as §1

lapatinib = compound: CS(=O)(=O)CCNCc1ccc(-c2ccc3ncnc(Nc4ccc(OCc5cccc(F)c5)c(Cl)c4)c3c2)o1 [lapatinib]
In short: as §1

pictilisib = compound: CS(=O)(=O)N1CCN(Cc2cc3nc(-c4cccc5[nH]ncc45)nc(N4CCOCC4)c3s2)CC1 [pictilisib]
In short: as §1

[4] = compound: CS(=O)(=O)c1ccc(-c2cnc(N)c(C(=O)Nc3ccccc3)n2)cc1
In short: as §1

crizotinib = compound: C[C@@H](Oc1cc(-c2cnn(C3CCNCC3)c2)cnc1N)c1c(Cl)ccc(F)c1Cl [crizotinib]
In short: as §1

[5] = compound: C[C@@H]1COCCN1C2=NC(=NC(=C2)C3(CC3)S(=O)(=O)C)C4=C5C=CNC5=CC=C4
In short: as §1

[6] = compound: C[C@H](C1=CC=C(C=C1)C(=O)NC2=C3C=CNC3=NC=C2)N
In short: as §1

duvelisib = compound: C[C@H](Nc1ncnc2nc[nH]c12)c1cc2cccc(Cl)c2c(=O)n1-c1ccccc1 [duvelisib]
In short: as §1

gandotinib = compound: Cc1cc(Nc2cc(CN3CCOCC3)c3nc(C)c(Cc4ccc(Cl)cc4F)n3n2)n[nH]1 [gandotinib]
In short: as §1

tozasertib = compound: Cc1cc(Nc2cc(N3CCN(C)CC3)nc(Sc3ccc(NC(=O)C4CC4)cc3)n2)n[nH]1 [tozasertib]
In short: as §1

[7] = compound: Cc1cc(SCc2sc(-c3ccc(C(F)(F)F)cc3)nc2C)ccc1OCC(=O)O
In short: as §1

doramapimod = compound: Cc1ccc(-n2nc(C(C)(C)C)cc2NC(=O)Nc2ccc(OCCN3CCOCC3)c3ccccc23)cc1 [doramapimod]
In short: as §1

ispinesib = compound: Cc1ccc(C(=O)N(CCCN)[C@@H](c2nc3cc(Cl)ccc3c(=O)n2Cc2ccccc2)C(C)C)cc1 [ispinesib]
In short: as §1

Sequence of UniProt P23434 (P23434 whole entry, looked up): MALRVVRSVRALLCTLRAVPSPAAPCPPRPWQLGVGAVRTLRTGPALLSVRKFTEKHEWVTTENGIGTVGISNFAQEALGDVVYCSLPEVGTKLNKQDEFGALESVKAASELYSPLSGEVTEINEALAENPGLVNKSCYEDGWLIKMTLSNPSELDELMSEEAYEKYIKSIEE
Sequence of UniProt P36969 (P36969 whole entry, looked up): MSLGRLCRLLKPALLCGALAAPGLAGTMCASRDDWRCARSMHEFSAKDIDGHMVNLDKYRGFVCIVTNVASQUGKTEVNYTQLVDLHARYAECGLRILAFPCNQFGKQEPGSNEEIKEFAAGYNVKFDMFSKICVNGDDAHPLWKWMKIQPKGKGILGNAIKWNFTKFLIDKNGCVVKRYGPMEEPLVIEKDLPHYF
Sequence of UniProt P00390 (P00390 whole entry, looked up): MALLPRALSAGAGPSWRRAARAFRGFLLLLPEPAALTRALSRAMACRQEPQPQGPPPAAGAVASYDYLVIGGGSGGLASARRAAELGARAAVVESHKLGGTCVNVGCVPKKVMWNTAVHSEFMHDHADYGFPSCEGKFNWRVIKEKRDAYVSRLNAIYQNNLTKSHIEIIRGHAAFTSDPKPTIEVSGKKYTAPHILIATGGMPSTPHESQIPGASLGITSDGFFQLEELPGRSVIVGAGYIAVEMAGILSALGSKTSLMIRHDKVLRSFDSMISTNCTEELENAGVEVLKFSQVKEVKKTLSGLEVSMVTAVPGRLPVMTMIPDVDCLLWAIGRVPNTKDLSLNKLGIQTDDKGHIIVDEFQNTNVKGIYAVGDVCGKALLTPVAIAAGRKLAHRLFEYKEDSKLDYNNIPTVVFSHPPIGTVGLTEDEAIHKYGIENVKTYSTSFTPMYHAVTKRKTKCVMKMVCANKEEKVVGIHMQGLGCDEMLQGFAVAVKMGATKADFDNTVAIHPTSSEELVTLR
Sequence of UniProt Q92769 (Q92769 whole entry, looked up): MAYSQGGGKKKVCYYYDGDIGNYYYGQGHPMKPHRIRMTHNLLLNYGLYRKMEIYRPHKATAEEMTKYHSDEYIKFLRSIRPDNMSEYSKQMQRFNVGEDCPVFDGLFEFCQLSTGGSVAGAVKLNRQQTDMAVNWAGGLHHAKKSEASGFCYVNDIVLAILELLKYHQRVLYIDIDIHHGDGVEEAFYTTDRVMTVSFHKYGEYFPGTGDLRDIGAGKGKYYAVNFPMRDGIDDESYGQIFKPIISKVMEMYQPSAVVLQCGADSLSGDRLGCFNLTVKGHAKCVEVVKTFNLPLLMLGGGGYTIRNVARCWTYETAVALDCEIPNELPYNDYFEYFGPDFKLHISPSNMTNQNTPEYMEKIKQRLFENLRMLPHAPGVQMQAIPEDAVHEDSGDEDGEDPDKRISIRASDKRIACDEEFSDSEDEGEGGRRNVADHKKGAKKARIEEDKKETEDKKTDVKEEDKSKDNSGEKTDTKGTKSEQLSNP
Sequence of UniProt Q9Y3I1 (Q9Y3I1 whole entry, looked up): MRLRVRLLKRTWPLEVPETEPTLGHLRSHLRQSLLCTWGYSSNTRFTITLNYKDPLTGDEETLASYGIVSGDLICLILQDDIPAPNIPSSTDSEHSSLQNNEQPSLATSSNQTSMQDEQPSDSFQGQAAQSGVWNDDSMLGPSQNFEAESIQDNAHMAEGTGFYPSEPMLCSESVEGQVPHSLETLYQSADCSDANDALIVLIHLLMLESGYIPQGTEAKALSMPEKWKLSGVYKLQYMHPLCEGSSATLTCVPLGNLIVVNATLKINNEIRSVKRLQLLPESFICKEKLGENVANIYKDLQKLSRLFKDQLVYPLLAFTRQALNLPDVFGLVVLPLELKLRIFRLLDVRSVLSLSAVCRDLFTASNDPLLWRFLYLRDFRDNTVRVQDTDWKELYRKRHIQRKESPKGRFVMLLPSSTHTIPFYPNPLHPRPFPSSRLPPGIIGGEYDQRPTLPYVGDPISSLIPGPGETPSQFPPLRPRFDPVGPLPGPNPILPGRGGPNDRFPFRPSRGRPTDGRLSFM
Sequence of UniProt P31150 (P31150 whole entry, looked up): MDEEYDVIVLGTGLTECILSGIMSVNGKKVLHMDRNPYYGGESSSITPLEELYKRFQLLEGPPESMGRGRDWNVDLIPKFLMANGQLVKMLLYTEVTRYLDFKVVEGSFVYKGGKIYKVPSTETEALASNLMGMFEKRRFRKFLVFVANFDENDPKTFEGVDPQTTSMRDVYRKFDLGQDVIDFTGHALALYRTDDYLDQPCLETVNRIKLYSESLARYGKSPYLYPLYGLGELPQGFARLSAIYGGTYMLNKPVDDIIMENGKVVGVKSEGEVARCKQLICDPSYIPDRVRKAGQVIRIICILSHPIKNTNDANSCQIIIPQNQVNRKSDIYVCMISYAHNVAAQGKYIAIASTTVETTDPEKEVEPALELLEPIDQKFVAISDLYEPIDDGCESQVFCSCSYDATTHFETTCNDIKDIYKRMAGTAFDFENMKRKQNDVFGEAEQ
Sequence of UniProt P49448 (P49448 whole entry, looked up): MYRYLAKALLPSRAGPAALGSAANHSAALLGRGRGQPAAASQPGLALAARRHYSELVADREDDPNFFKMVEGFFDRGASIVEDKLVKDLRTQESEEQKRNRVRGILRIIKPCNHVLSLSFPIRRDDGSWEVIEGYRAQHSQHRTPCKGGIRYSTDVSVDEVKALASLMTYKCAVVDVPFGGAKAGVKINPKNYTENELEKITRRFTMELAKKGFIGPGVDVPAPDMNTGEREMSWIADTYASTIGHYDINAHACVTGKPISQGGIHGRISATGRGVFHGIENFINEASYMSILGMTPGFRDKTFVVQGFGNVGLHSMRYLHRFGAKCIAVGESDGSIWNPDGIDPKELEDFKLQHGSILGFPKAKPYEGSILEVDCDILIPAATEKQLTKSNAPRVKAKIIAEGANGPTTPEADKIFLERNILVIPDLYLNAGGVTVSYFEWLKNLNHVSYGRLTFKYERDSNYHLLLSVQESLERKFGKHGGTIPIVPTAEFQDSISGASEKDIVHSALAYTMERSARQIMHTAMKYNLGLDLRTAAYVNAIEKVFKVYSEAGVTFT
Sequence of UniProt Q70Z53 (Q70Z53 whole entry, looked up): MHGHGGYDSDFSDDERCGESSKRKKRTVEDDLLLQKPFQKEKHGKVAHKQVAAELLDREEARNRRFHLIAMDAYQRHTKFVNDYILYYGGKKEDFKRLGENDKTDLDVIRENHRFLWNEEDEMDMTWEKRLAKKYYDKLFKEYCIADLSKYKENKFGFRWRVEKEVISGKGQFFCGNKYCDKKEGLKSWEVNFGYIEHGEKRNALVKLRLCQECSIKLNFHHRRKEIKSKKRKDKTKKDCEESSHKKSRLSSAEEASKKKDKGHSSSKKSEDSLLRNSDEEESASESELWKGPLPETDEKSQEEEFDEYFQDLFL
Sequence of UniProt P36915 (P36915 whole entry, looked up): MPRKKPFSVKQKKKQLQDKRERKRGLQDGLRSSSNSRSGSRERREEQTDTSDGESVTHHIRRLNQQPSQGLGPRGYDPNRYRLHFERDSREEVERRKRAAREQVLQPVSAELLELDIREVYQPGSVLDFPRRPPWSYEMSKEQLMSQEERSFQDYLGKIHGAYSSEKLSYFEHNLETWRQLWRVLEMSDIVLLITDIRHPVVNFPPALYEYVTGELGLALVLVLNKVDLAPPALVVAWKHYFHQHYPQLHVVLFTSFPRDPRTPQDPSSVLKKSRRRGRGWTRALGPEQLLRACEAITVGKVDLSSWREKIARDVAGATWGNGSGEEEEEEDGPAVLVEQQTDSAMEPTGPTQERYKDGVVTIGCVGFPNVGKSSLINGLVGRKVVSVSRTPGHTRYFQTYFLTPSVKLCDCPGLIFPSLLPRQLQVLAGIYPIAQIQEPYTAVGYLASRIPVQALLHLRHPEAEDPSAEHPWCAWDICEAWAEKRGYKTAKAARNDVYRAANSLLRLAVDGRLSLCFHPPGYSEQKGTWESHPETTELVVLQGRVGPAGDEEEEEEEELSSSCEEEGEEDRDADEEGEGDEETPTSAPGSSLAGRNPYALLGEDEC
Sequence of UniProt Q03014 (Q03014 whole entry, looked up): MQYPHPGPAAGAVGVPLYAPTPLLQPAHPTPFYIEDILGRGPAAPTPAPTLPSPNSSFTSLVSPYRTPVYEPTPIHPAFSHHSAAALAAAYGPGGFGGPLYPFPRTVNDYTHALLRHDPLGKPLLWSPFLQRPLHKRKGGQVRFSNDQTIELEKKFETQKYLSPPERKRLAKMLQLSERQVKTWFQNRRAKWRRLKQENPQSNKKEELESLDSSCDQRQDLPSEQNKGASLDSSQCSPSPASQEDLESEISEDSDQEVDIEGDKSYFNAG
Sequence of UniProt Q7Z4H3 (Q7Z4H3 whole entry, looked up): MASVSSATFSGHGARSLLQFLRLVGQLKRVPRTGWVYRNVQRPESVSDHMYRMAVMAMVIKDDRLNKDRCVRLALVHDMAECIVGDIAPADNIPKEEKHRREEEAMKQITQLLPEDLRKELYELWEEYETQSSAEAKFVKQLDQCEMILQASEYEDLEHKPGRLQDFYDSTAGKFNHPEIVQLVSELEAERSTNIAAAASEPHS
Sequence of UniProt P05114 (P05114 whole entry, looked up): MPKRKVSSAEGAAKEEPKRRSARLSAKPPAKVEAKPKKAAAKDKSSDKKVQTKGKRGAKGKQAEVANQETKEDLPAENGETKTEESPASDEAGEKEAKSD
Sequence of UniProt Q92664 (Q92664 whole entry, looked up): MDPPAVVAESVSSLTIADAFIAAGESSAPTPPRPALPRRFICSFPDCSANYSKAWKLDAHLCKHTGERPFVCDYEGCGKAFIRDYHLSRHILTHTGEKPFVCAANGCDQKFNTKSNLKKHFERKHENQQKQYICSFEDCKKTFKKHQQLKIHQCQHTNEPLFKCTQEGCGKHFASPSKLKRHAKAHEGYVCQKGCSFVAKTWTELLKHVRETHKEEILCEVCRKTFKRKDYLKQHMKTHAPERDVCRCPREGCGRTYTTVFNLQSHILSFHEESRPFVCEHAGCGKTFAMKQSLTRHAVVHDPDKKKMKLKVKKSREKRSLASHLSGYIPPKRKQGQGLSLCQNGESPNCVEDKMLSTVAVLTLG

Target | log2 fold change [1] | log2 fold change (filanesib) | log2 fold change (zotarolimus) | log2 fold change (idasanutlin) | log2 fold change (alisertib) | log2 fold change [2] | log2 fold change (gefitinib) | log2 fold change [3] | log2 fold change (lapatinib) | log2 fold change (pictilisib) | log2 fold change [4] | log2 fold change (crizotinib) | log2 fold change [5] | log2 fold change [6] | log2 fold change (duvelisib) | log2 fold change (gandotinib) | log2 fold change (tozasertib) | log2 fold change [7] | log2 fold change (doramapimod) | log2 fold change (ispinesib)
GSR (UniProt P00390) | 0.023 | -0.065 | -0.039 | -0.049 | -0.032 | 0.015 | -0.016 | 0.043 | -0.057 | 0.036 | 0.009 | 0.046 | 0.029 | -0.085 | 0.014 | 0.002 | -0.011 | -0.02 | -0.047 | -0.003
HDAC2 (UniProt Q92769) | -0.144 | 0.029 | 0.008 | 0.008 | -0.041 | 0 | 0.007 | 0.017 | 0.063 | 0.024 | -0.01 | 0.08 | -0.02 | -0.046 | 0.022 | 0.003 | -0.002 | -0.029 | 0.011 | 0.072
HMGN1 (UniProt P05114) | 0.01 | 0.044 | -0.034 | 0.026 | -0.04 | 0.059 | -0.07 | 0.026 | -0.09 | -0.003 | -0.067 | 0.055 | -0.034 | 0.058 | -0.045 | 0.094 | 0.015 | -0.027 | 0.013 | -0.042
GNL1 (UniProt P36915) | 0.047 | -0.066 | 0.049 | -0.056 | -0.107 | 0.039 | 0.031 | 0.061 | 0.011 | 0.04 | 0.051 | -0.014 | 0.162 | -0.011 | 0.013 | 0.028 | -0.014 | 0.052 | -0.019 | 0.087
GCC2 (UniProt Q8IWJ2) | -0.037 | 0.137 | 0.074 | 0.065 | -0.046 | -0.037 | 0.024 | -0.11 | 0.056 | 0.014 | 0.04 | -0.01 | -0.104 | 0.246 | -0.007 | 0.081 | 0.113 | 0.048 | 0.136 | -0.173
FRA10AC1 isoform 3 (UniProt Q70Z53) | -0.022 | 0.179 | -0.049 | -0.319 | -0.033 | 0.068 | 0 | -0.005 | -0.064 | -0.11 | -0.082 | 0.201 | 0.059 | 0.029 | 0.07 | 0.189 | -0.123 | -0.116 | -0.044 | 
FBXO7 (UniProt Q9Y3I1) | 0.037 | -0.069 | -0.026 | -0.04 | -0.082 | 0.082 | -0.023 | 0.011 | -0.082 | 0.036 | 0.038 | 0.041 | 0.061 | -0.023 | 0.015 | -0.194 | -0.018 | 0.083 | -0.029 | 0.098
GCSH (UniProt P23434) | -0.086 | -0.029 | 0.014 | -0.024 | 0.154 | 0.03 | 0.003 | 0.001 | -0.028 | -0.078 | -0.009 | 0.073 | 0.005 | -0.022 | -0.014 | 0.043 | 0.07 | 0.026 | 0.032 | -0.057
GTF3A (UniProt Q92664) | 0.092 | -0.138 | 0.067 | -0.018 | 0.014 | -0.225 | -0.139 | -0.006 | 0.099 | -0.042 | -0.002 | -0.145 | 0.015 | 0.078 | 0.019 | 0.023 | -0.025 | 0.023 | -0.001 | 
GLUD2 (UniProt P49448) | -0.041 | -0.032 | 0.123 | -0.07 | -0.06 | -0.003 | 0.061 | 0.023 | 0.191 | 0.216 | 0.102 | 0.003 | 0.011 | -0.062 | 0.191 | 0.064 | -0.095 | 0.016 | 0.041 | 0
GDI1 (UniProt P31150) | -0.073 | -0.043 | 0.01 | -0.056 | -0.067 | 0.045 | -0.011 | 0.037 | -0.032 | -0.006 | 0.018 | 0.026 | 0.061 | -0.054 | 0.014 | -0.049 | 0.004 | -0.009 | -0.027 | 0.084
GPX4 (UniProt P36969) | -0.035 | -0.011 | -0.248 (active) | 0.032 | -0.02 | 0.003 | -0.004 | 0.076 | -0.036 | -0.034 | 0.014 | 0.079 | 0.011 | -0.072 | 0.055 | 0.013 | 0.023 | -0.017 | -0.039 | 0.213
HDDC2 (UniProt Q7Z4H3) | -0.098 | -0.037 | 0.049 | -0.068 | 0.04 | -0.05 | -0.022 | 0.068 | 0.037 | 0.064 | 0.044 | -0.058 | 0.106 | -0.103 | 0.04 | 0.032 | 0.026 | 0.024 | 0.031 | 0.228
HDAC6 (UniProt Q9UBN7) | 0.676 (active) | 0.006 | 0.008 | -0.055 | -0.097 | 0.028 | 0.043 | -0.027 | 0.016 | 0.062 | -0.019 | -0.057 | -0.007 | 0.066 | 0.045 | 0.079 | -0.091 | 0.062 | 0.015 | -0.027
HHEX (UniProt Q03014) | 0.178 | -0.007 | -0.102 | 0.035 | 0.002 | -0.04 | -0.016 | 0.053 | -0.004 | -0.012 | -0.014 | -0.027 | -0.104 | 0.49 | -0.072 | -0.042 | -0.019 | 0.021 | 0.05 | -0.128
